# Measurements: PubChem BioAssay AID1315 (University of Pittsburgh Molecular Library Screening Center, 2008)
# The other results are listed elsewhere or left out. Unmarked numbers belong to inactive results. No rule for the calls is given here.
# Test: FP signal artefacts, PKD1 kinase format – biochemical, fluorescence polarization, 140K library, artefact control for PKD1 inhibitor project (AID 1315)
# Details: PKD1 FP assay interference counter-screen, at 10 µM, stronger effect = higher value
row,Structure (SMILES),inhibition
1,COc1ccc(Nc2cc(C)nc(-n3nc(C)cc3C)n2)cc1,-21.9%
2,COc1ccccc1C(=O)NN1C(=O)C2C3C=CC(O3)C2C1=O (stereo not drawn),-4.38%
3,Cc1ccc(NC(=O)C2CCCN(S(=O)(=O)c3c(C)noc3C)C2)c(C)c1 (stereo not drawn),-13.6%
